# Screening results from PubChem BioAssay.
# SMN2 splice enh: SMN2 splice variant enhancement; HEK293 SMN2-luciferase splicing reporter, luminescence, 30-36 h; actives 2.8% (n = 210,000); Potency, µM (highest dose often 46.1 µM), inactives show at the highest dose activity change, positive = activation, hits mostly activators; AID 1458; also: % of control where 0% means no effect; nearly all actives have a fitted effect of over 55% in size
#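 HEK293 cells carry an SMN2 […]–luciferase reporter in which exon 7 inclusion puts luciferase in frame. Cells were plated 10-12 h before compound addition, then incubated 30-36 h at 37C. ONE-Glo luminescence was read; sodium butyrate at 4.5 mM final served as control.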
# ELG1 repair inh: inhibitors of ELG1-dependent DNA repair in HEK293T cells; HEK293T ELG1-luciferase reporter, luminescence, 16 h; DNA damage induced by 5-fluorouridine; Potency, µM (top dose mostly 46.1 µM), for inactives: top-dose activity change, negative = inhibition, actives largely listed as inhibitors; actives 2.3% (n = 330,000); AID 504467; also: % is scaled to controls: 0 for no effect and ±100 for the full control effect; nearly all actives have a fitted effect of over 55% in size
#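 Quantitative HTS, concentration-response format. 2,000 cells/well co-treated with 5-fluorouridine and compound, 16 hr in 5% CO2 at 37 °C; ONE-Glo luminescence read after 30 min.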
# Rab9 prom act: activators of Rab9 promoter; Huh7 Rab9 promoter-luciferase reporter, luminescence, 24 h; Potency, µM (titrated, usually from 9.22 µM), without a hit: at the top dose activation, negative = inhibition, most hits filed as activators; actives 2.8% (n = 320,000); AID 485297; also: % of control where 0% means no effect; nearly all actives have a fitted effect of over 60% in size
#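 Measured in stably transfected Huh7 cells bearing a Rab9 promoter–luciferase construct: 24 h compound treatment at 37 °C, followed by luminescence detection.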
# FLuc counter: inhibits or activates purified firefly luciferase, miR-21 counter-screen; Potency, µM (titrated, usually from 57.5 µM), without a hit: at the top dose activity change, negative = inhibition, most hits filed as inhibitors; AID 588342; actives 6.9% (n = 360,000); P08659; purified FLuc, Km substrates, luminescence inhibition;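 also: plate controls were vehicle for no effect and reference inhibitor for full effect; nearly all actives have a fitted effect of over 55% in size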
# Target sequence (P08659 whole entry, looked up): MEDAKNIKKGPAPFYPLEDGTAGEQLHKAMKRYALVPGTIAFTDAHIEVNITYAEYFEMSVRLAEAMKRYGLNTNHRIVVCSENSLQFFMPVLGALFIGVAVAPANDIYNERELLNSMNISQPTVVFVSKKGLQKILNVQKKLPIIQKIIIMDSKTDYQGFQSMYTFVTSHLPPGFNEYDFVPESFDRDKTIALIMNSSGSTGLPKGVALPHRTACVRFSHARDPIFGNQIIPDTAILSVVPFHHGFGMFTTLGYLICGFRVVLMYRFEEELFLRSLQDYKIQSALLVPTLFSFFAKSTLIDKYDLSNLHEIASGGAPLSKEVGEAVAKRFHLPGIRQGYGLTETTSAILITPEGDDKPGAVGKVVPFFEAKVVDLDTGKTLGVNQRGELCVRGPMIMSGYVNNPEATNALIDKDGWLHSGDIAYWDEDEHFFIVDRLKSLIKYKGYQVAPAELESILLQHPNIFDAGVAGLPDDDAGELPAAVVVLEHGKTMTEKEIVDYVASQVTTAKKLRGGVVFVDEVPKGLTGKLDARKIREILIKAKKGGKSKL
#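 Purified P. pyralis luciferase, 10 nM final, with Km-level 10 uM D-luciferin and 10 uM ATP in 50 mM Tris acetate pH 7.5, 10 mM Mg acetate, 0.01% Tween-20, 0.05% BSA; 6-point qHTS titration about 60 µM downward; luminescence read.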
# NPC1 prom act: NPC1 promoter activation | actives 2.4% (n = 320,000) | Potency, µM (titrated, usually from 9.22 µM), without a hit: top-dose activation, usual class: activators | Huh7 NPC1 promoter luciferase reporter, 24 h; also: % of control where 0% means no effect; nearly all actives have a fitted effect of over 60% in size
#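 Luminescence read-out of NPC1 promoter-driven luciferase in stably transfected Huh7 cells; compounds delivered in DMSO and left 24 h at 37C, 5% CO2, qHTS titration format.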
# ELG1 genotoxic: induces genotoxicity in HEK293T cells with luciferase-tagged ELG1; HEK293T ELG1-luciferase reporter, luminescence, 16 h; Potency, µM (series often up to 46 µM), for inactives: at the highest dose activity change, positive = activation, actives largely listed as activators; actives 1.3% (n = 330,000); AID 504466; also: % of control where 0% means no effect; nearly all actives have a fitted effect of over 60% in size
#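 Step 1: seed 2,000 HEK293T ELG1-luciferase cells per well. Step 2: add compound or DMSO, incubate 16 hr at 37 °C. Step 3: ONE-Glo, 30 min at room temperature, read luminescence.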
# * marks the source's active call; other numbers are inactive results; ? = inconclusive; . = no result shown; [ ] = another dose, or the depositor's remark. Only some compounds are listed: those with a hit (about 9.3% of all), similar ones and a draw of the others. Calls follow the shape of the dose curve; as a rule, active = well fitted curve in the direction sought with a large enough effect; inconclusive = small, poorly fitted or top-dose-only effect, or another doubt; inactive = no such curve, though single readings can be large; an effect the other way counts as inactive or inconclusive. Potency is read from the fitted curve at half-maximal effect.
SMILES,SMN2 splice enh,ELG1 repair inh,Rab9 prom act,FLuc counter,NPC1 prom act,ELG1 genotoxic
COC(=O)N/N=C/c1cn(Cc2ccccc2F)c2ccccc12,.,21µM*,-3%,-12%,-5%,1%
c1ccc2sc(-c3ccncc3)nc2c1,.,?,2.8µM*,15µM*,3.2µM*,?
CC(CNC(=O)c1ccc(C#N)cc1)NC(=O)c1ccc(C#N)cc1 (stereo unspecified),.,-17%,0%,0%,-1%,0%
CCOc1ccc(NC(=O)C(C)Oc2ccccc2C(=O)Nc2ccc(C)c(Cl)c2)cc1 (stereo unspecified),15%,?,7%,12µM*,0%,-8%
COc1ccc(/C=N/Nc2nc(C(=O)O)cs2)cc1,.,?,?,0.67µM*,?,6%
COc1ccc(N2CCN(C(=O)NCc3noc4ccccc34)CC2)cc1,.,.,.,2%,.,.
Cc1cccc(CSc2nc3cccnc3n2Cc2ccc(C(=O)NCc3ccco3)cc2)c1,.,.,.,19µM*,.,.
Cc1ccc(Nc2nnc(SCC(=O)N(C)C3CCS(=O)(=O)C3)s2)cc1 (stereo unspecified),?,0%,25%,8.5µM*,23%,12%
CC(=O)c1c(C)[nH]c(C(=O)Nc2ccc(C)cc2Br)c1C,.,?,0.89µM*,?,3.5µM*,?
COc1cc(OC)c(NC(=O)CCc2c(C)nc3ncnn3c2C)cc1Cl,4%,.,.,0%,.,.
Cc1cc(=O)n2[nH]c(=O)c(N=Nc3ccccc3)c2[nH]1,-4%,-7%,-2%,?,-1%,9%
COc1ccccc1/C=C/C(=O)Nc1nc2n(n1)C(c1ccc(F)cc1)C=C(c1ccccc1)N2 (stereo unspecified),.,.,.,-1%,.,.
Cc1cc(SCC(=O)OCC(=O)NCC2CCCO2)c(C)cc1Br (stereo unspecified),3%,1%,0%,-13%,-3%,0%
CCCc1cc(=O)[nH]c(Nc2cc(OC)ccc2OC)n1,1.3µM*,-10%,-1%,0%,1%,-2%
O=S(=O)(c1cccc(-c2n[nH]c(=S)o2)c1)N1CCOCC1,.,0%,-1%,-13%,-2%,-2%
CC(=O)Nc1cccc(C(=O)N/N=C/c2cccnc2)c1,4%,30%,11%,?,2%,9%
CNC(=O)Nc1ccc(C2SCCS2)cc1,.,?,4%,17µM*,18%,9%
Cc1ccc(Nc2nc(CSc3nnnn3C)cs2)cc1,11µM*,?,2.8µM*,3.4µM*,3.5µM*,?
O=C(CN(c1cc(C(F)(F)F)ccc1Cl)S(=O)(=O)c1ccccc1)NCCc1ccccc1,-10%,.,.,0%,.,.
COc1cc(/C=C2\SC(=S)N(c3cccnc3)C2=O)ccc1O,.,8%,-2%,-7%,-3%,1%
C=CCNC(=S)N/N=C/c1ccc(C(F)(F)F)cc1,-55%,4.6µM*,-22%,?,-24%,-3%
N#Cc1ccccc1NC(=O)C(=O)NCC(c1ccc2c(c1)OCO2)N1CCN(c2ccccc2)CC1 (stereo unspecified),.,.,.,4%,.,.
COc1ccccc1/C=C/C=N/n1c(-c2ccccn2)n[nH]c1=S,.,?,?,17µM*,18%,?
CN(C(=O)Nc1ccc(Cl)cc1Cl)[C@H]1c2cc(Br)ccc2OC[C@H]1CO,-17%,21µM*,-6%,20%,-5%,-16%
O=C(Nc1nc2c(s1)CCCC2)c1cccnc1,.,?,?,12µM*,2.5µM*,2.1µM*
SMILES,SMN2 splice enh,ELG1 repair inh,Rab9 prom act,FLuc counter,NPC1 prom act,ELG1 genotoxic
CCOc1ccc(-c2noc(CSc3nnc(-c4ccccc4)n3-c3ccccc3)n2)cc1,-15%,.,.,2%,.,.
CN=c1scc(C)n1/N=C/c1ccc(O)cc1O,4.5µM*,?,0.71µM*,0.43µM*,0.45µM*,?
COc1cccc(C(=O)Nc2ccccc2-c2nc3ccccc3s2)c1,9%,.,.,-1%,.,.
CCCc1ccc(OCc2ccc(C(=O)N3CCSCC3)o2)cc1,.,?,2.2µM*,21µM*,2.2µM*,10µM*
Cc1c(C(=O)O/N=C(\N)c2ccccn2)cccc1[N+](=O)[O-],.,?,0.79µM*,0.3µM*,3.2µM*,2.1µM*
c1ccc2c(c1)[nH]c1c(N3CCOCC3)ncnc12,-46%,?,1%,0%,1%,-5%
Cc1cc(C(=O)CSc2nnnn2C)c(C)n1-c1cccc(F)c1,13µM*,?,1.3µM*,7.6µM*,4µM*,?
O=C(N/N=C\c1cccc([N+](=O)[O-])c1O)C1COc2ccccc2O1 (stereo unspecified),15%,8%,-5%,19µM*,6%,2%
COc1ccc(S(=O)(=O)N2CCOCC2)cc1NC(=O)CSc1ncccn1,.,-3%,.,.,.,3%
CC(C)CCn1c(=O)c2sccc2n2c(CCCC(=O)N3CCC(N4CCCCC4)CC3)nnc12,.,11%,-6%,1%,-2%,6%
Cc1ccc(N2C(=O)c3ccc(N)cc3C2=O)cc1C,14%,?,4µM*,11µM*,2.5µM*,?
Cc1ccoc1C(=O)N1CCCC(CCC(=O)N2CCN(c3ccccn3)CC2)C1 (stereo unspecified),.,21µM*,-10%,-1%,-7%,-8%
COc1cc(Cl)c(C)cc1NC(=O)c1ccc2c(Cl)c3c(nc2c1)CCC3,?,.,.,-5%,.,.
CC(C)c1ccc(S(=O)(=O)c2nnn3c2nc(NCc2cccs2)c2sccc23)cc1,.,.,.,0%,.,.
O=C(Nc1cccc(Cl)c1)c1cc(-c2ccc3c(c2)OCCO3)on1,.,.,.,0.48µM*,.,.
Cc1ccc2c(C)c(C(=O)Nc3ccc(S(=O)(=O)Nc4onc(C)c4C)cc3)oc2c1,.,2%,-3%,-17%,-5%,0%
COc1ccc(Nc2nnc(SC(C)C(=O)NC3CC3)s2)cc1 (stereo unspecified),.,-2%,.,.,.,-2%
CCCOc1ccc(-c2csc(N)n2)cc1[N+](=O)[O-],11µM*,?,2.8µM*,11µM*,?,?
Cc1ccc(C(=O)NC(=S)Nc2ccccc2C(F)(F)F)cc1,.,16%,15%,?,-3%,0%
O=C(Nc1cccc2ccccc12)NC1CCCCC1O (stereo unspecified),.,13%,8%,-2%,15%,2%
CC(=O)Nc1scc(C)c1-c1nc2ccccc2s1,.,-1%,-2%,4%,-2%,-6%
CCN(CC)c1ccc(CNc2ccc3c(c2)ncn3C(C)(C)C)cc1,.,-18%,12%,?,3%,0%
